Screening results (PubChem)
FBW7 activator: human FBW7 E3 ligase activation, primary screen; normalized activity (activation), % at 26.1 µM; Q969H0; AlphaScreen FBW7–phospho-cyclin E peptide binding, activator screen; 0.13% of 650,000 active; in the data active means normalized activity above about 1.9%;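 further: purified mutant Fbw7 with reduced substrate affinity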
TEAD-YAP inh: TEAD-YAP interaction inhibition; 1.4% of 640,000 active; inhibition, % at 9.12 µM; HEK-TIYL cells, TEAD-Gal4/YAP UAS-luciferase luminescence; in the data active means inhibition above about 32%;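 further: 0% = median of test compound wells and 100% = reference inhibitor wells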
GPR151 ag: activates the human receptor GPR151 | Q8TDV0 | PathHunter beta-arrestin GPR151 cells, luminescence | activation, % at 11.2 µM | 1% of 650,000 active | AID 1508602; in the data active means activation above about 4.9%;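 further: 0% = median of compound wells and 100% = cells with positive control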
Target sequence (Q8TDV0 whole entry, looked up): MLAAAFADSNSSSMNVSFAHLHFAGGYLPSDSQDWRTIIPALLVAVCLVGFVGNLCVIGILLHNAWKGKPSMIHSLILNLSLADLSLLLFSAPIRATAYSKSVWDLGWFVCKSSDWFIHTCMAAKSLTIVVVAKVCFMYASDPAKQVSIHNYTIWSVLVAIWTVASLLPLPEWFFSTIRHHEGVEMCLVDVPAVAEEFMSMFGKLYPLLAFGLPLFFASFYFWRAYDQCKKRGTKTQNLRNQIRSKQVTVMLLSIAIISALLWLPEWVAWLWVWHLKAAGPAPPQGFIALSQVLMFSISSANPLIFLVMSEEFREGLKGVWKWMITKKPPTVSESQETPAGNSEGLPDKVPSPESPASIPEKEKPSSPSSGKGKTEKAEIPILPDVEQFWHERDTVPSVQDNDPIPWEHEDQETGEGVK
MITF primary: inhibitors of human MITF; 0.91% of 650,000 active; AlphaScreen MITF homodimerization, bead proximity signal; inhibition, % at 2.6 µM; in the data active means inhibition above about 50%;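 further: 0% = vehicle wells with protein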
An asterisk follows results filed as active; ! = not active in a repeat. Only some compounds are listed: those with a hit (about 3.5% of all), similar ones and a draw of the others.

SMILES	FBW7 activator	TEAD-YAP inh	GPR151 ag	MITF primary
CCOC(=O)CNC(=O)c1ccc(OC)c(I)c1	0.1	-19.8	2.3	13.1
CC(=O)Nc1ccc(OCC(=O)Nc2cccc(Oc3ccccc3)c2)cc1	0.0	35.8*	0.1	5.7
COc1cc(CN2CCCCCCC2)cc(OC)c1O	0.3	-3.3	0.2	22.4
CNC(=O)/C(C#N)=C\c1cc(C)n(-c2ccc(N3CCOCC3)cc2)c1C	0.0	31.6	-1.1	11.6
CCCCNC(=O)C(=O)NCCc1ccc(OC)cc1	0.0	1.4	-1.6	11.3
COc1cccc(C(=O)Nc2ccc(Nc3cc(-n4cccn4)ncn3)cc2)c1	0.1	67.9*	1.5	-5.5
O=C(NCCc1ccccc1)c1ccc(Cl)cc1	0.1	64.1*	-5.7	17.8
CCOC(=O)Nc1ccc2c(c1)N(C(=O)OCC)c1ccccc1CC2	-0.1	48.2*	0.4	4.8
O=C(Nc1cccc(O)c1)c1ccc(Br)cc1	0.7	36.4*	-0.4	0.2
O=C(Cn1c(=O)oc2ccccc21)Nc1ccnc2ccccc12	0.0	32.0*	0.8	6.2
COc1ccc(OC)c(C2CNC(=O)C2)c1 (configuration not stated)	0.1	2.0	-0.1	0.5
Cc1nc2ccccc2n1CC(O)COc1ccc2ccccc2c1 (configuration not stated)	-0.4	14.5	0.6	11.1
O=[N+]([O-])c1cccc(CN2CCN(S(=O)(=O)Cc3ccccc3)CC2)c1	0.1	17.2	3.6	31.3
CC(=O)c1cccc(-c2cnn3c(N4CCN(c5ccccn5)CC4)ccnc23)c1	1.9*	3.4	-1.4	5.9
Cc1ccc(C)c(NC(=O)c2cc3nc(-c4ccc(Cl)cc4)cc(C(F)(F)F)n3n2)c1	-0.1	-7.0	-1.0	8.3
CCOc1cc(C(=O)Nc2ccccc2C(N)=O)cc(OCC)c1OCC	0.0	36.9*	-0.2	-5.5
CN1C(=O)C(=Cc2ccccc2OCC(=O)O)C(=O)N(C)C1=S	-0.3	5.9	1.3	72.1*
Cn1nc(-c2cccnc2)nc2c(=O)n(C)c(=O)nc1-2	-0.2	96.7*	-6.4	9.4
CC(C)OC(=O)CSc1nc2c(c(-c3ccc(O)cc3)c1C#N)CCCC2	0.1	47.8*	0.7	3.5
CCOC(=O)C1=C(C)NC2=C(C(=O)CC(c3cccs3)C2)C1c1ccc(F)cc1 (configuration not stated)	0.4	69.6*	1.9	-2.7
O=C(COc1cc(Cl)c(Cl)cc1Cl)Nc1nccs1	0.1	58.7*	-1.1	3.8
Cc1ccc2nc(-c3ccc(NC(=O)COC(=O)c4cnccn4)cc3)sc2c1	0.1	17.1	-1.5	0.5
COCCN(C(=O)CC1(c2ccccc2)CC(=O)N(Cc2cccs2)C1=O)C(C)C (configuration not stated)	0.0	4.9	-1.6	3.0
Cc1cc(=O)oc2cc(OCC(O)Cn3c(C)nc4ccccc43)ccc12 (configuration not stated)	-0.1	50.1*	2.9	-6.0
O=C1c2ccccc2C(=O)C1(Nc1ccc(OCc2ccccc2Cl)cc1)c1ccccc1	0.4	32.4*	-0.4	14.3
SMILES	FBW7 activator	TEAD-YAP inh	GPR151 ag	MITF primary
CCOC(=O)c1[nH]c(C)c(C(=O)Nc2ccc(F)cc2)c1C	-0.1	-2.7	-0.5	9.4
CC12C=CC(C)(O1)C1C(=O)N(c3ccccc3)C(=O)C12 (configuration not stated)	-0.2	-0.5	1.4	-7.3
Cc1ccccc1NC(=O)Cn1c(C)cc(=O)c2ccccc21	0.2	38.8*	0.6	5.2
COc1ccccc1N1CCN(Cc2cc(Cl)c(O)c3ncccc23)CC1	-0.2	81.9*	-0.8	73.7*
O=C(N/N=C/c1c(O)ccc2ccccc12)c1cccnc1	-0.3	81.1*	-0.2	70.3*
Cc1ccc(C)c(Nc2nc(NCCN(C)C)nc3nccnc23)c1	2.1*	-3.9	-2.5	-11.0
